Measurements from PubChem BioAssay AID1531 (NMMLSC, 2009).
Among all 290,000 compounds or so, about 3,300 (1.1%) were called active. Cut-off read from the data, not from the text of the source: active = binding response below about 67% or above about 130%; inconclusive = no clear call, values can overlap the other calls; inactive = in between. The full list was thinned out, with actives kept by preference.

Biological target: Mitogen-activated protein kinase kinase kinase 2 (Homo sapiens) (UniProt Q9Y2U5)
Test: modulators of MEK5 binding to wildtype MEKK2, primary screen, biochemical, multiplex bead flow cytometry, Alexa488-MEK5 (AID 1531)
Details: Alexa488-MEK5 binding to MEKK2 WT, at 10 µM, actives lie on both sides

Binding response (% of control), inactive:
O=C(Nc1ccccc1Cl)NC1(C(=O)N2CCOCC2)CCCCC1 96%
O=C1N[C@H](Cc2ccccc2)C(=O)N[C@H]1Cc1cn(S(=O)(=O)c2ccccc2)c2ccccc12 102%
COc1cc(NC(=O)C2=CC(c3ccc(C)cc3)=NS(=O)(=O)N2C)cc(OC)c1OC 105%
CC1CCCN(c2ccc(C(=O)NCCc3ccccc3)cn2)C1 (stereo not drawn) 97%
CCCCN(CC)C(=O)c1ccc2c(c1)OCO2 100%
COc1ccc(-n2nnnc2SCC(=O)Nc2ccccc2)cc1 104%
COC(=O)c1ccc2c(C(C)(C)O)c(C(C)(C)O)[nH]c2c1 88%
CC(C)(c1ccccc1)c1ccc(OCCN)cc1 117%
CC(C)C(C)NC(=O)COc1ncnc2ccccc12 (stereo not drawn) 105%
CCOc1ccc(N(CC(=O)NCCc2ccc(F)cc2)S(=O)(=O)c2ccccc2)cc1 96%
O=C(/C=C/c1ccc(OCc2c(F)cccc2Cl)cc1)N1CCOCC1 74%
Cc1ccccc1NC(=O)NCC1CCN(Cc2cccc(Cl)c2)CC1 104%
CC1CN(S(=O)(=O)c2cccc(C(F)(F)F)c2)CN1C(=O)N1CCOCC1 (stereo not drawn) 95%
CCCNC(=O)c1ccc(Cl)c(Cl)c1 101%
COc1ccc(NC(=O)CCC(=O)Nc2cc(OC)c(NC(=O)c3ccco3)cc2OC)c(OC)c1 96%
CCCc1nn(C)c2c(=O)[nH]c(-c3cc(S(N)(=O)=O)ccc3OCC)nc12 105%
O=C(Nc1ccc(C(=O)N2CCOCC2)cc1)Nc1cccc(C(F)(F)F)c1 102%
CC(C)c1ccc2oc(=O)cc(CN3CCN(Cc4ccccc4)CC3)c2c1 115%
O=C(CSc1nc2nccnc2c(=O)n1Cc1cccs1)Nc1ccccc1F 90%
CCOC(=O)CCc1c(C)c(C#N)c2[nH]c3ccccc3n2c1=O 106%
COc1ccc(Cl)cc1-n1c(=S)sc2c(=O)n(-c3ccc(F)cc3)c(SCC(=O)O)nc21 101%
OCC1(CCc2ccccc2)CCN(Cc2ccc3nsnc3c2)CC1 89%
O=C(CN1CCN(c2ccccn2)CC1)Nc1ccc(Br)cc1 109%
Cc1noc(C)c1C(=O)OCC(=O)/C=C1\N(C)c2ccccc2C1(C)C 96%
O=C1C(Cc2ccc(O)cc2)NC(=S)N1Cc1ccccc1 (stereo not drawn) 97%
Cc1nc(-c2ccc(Cl)cc2)sc1C1(C)CC(c2ccc(Br)cc2)=NO1 (stereo not drawn) 95%
O=C(O)CC/C(=C\c1cc2c(cc1Br)OCO2)c1nc2ccccc2s1 95%
COc1ccc(NC(=O)CN2C(=O)COc3ccc(S(=O)(=O)N4CCOCC4)cc32)cc1 97%
CCCCOC(=O)Cn1c(=N)n(CCN(CC)CC)c2ccccc21 106%
COc1ccc(SCCN2CCN(CC(C)C)CCC2=O)cc1 131%
CCCCc1nnc(NC(=O)CSc2nc(C)cc(=O)[nH]2)s1 99%
COc1ccc(OCCCCN2CCC(C)CC2)cc1 106%
COc1ccc(NC(=O)C/C(C)=N/NC(=O)c2cnccn2)cc1Cl 96%
Cc1cccc(CCNC(=O)Cn2ncc3c([nH]c4ccc(C)cc43)c2=O)c1 96%
CCn1c(=N)n(CC(=O)c2cccc(OC)c2)c2ccccc21 96%
S=C(NCc1ccc(Cl)cc1)NC1CCCCC1 106%
COc1ccc(Nc2ncnc3sc(C)cc23)cc1 105%
COc1ccc(CN2CC[C@H]3C=CC[C@@H](C(=O)N4CCOCC4)[C@H]3C2=O)cc1OC 99%

Binding response (% of control), active:
COc1ccccc1NC(=S)N1CCN(c2ccc(F)cc2)CC1 16% [inhibitor]
CCn1cc(CN2CCC(C(=O)Nc3cccc(-c4cccc(Cl)c4)c3)CC2)cn1 160%
CCN(CC)CCOCCOc1ccc(Cl)c2ccccc12 7% [inhibitor]
CCOC(=O)c1cc2occc2n1CC(=O)N1CCN(C(=O)c2ccco2)CC1 -8% [inhibitor]
Cc1ccc(S(=O)(=O)/N=S(\C)C(C)C)cc1 (stereo not drawn) 2% [inhibitor]
CN1C(=O)/C(=C\c2ccc(-c3ccccc3)o2)SC1=S 14% [inhibitor]
Cc1nc(N=C(N)N)nc2c(C)cccc12 145%
CCN(CC)CCC(c1ccc2c(c1)OCO2)c1c(OC)cc(OC)c2c(-c3ccccc3)cc(=O)oc12 (stereo not drawn) 137%
CCOc1ccc(S(=O)(=O)N(CC(=O)O)c2ccccc2)cc1 6% [inhibitor]
CC(C)Oc1ccc(CN2CCC(n3nccc3NC(=O)c3cccnc3)CC2)cc1 142%
